Structures are written as SMILES. In all, about 2,300 compounds went through this assay and about 1,500 (65%) were called active. The rule behind the calls is not given here. So high a share suggests a set chosen from earlier hits. This is one part of the list. Measured potencies and affinities stand elsewhere.

This assay can be described thus: replicating M. tuberculosis growth inhibition, dose response, non-replicating M. tuberculosis project, H37Rv (AID 492952).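 Note: Mycobacterium tuberculosis grown in culture; growth inhibition read after a week of incubation.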 Particulars: series mostly up to 50 µM.
Take `O=C(N/N=C/C=C/c1ccccc1)c1cccs1`: the compound was called inactive. `O=C(Nc1cccnc1)c1cc(Cl)ccc1Cl`: the compound was called inactive.

On to `Cn1c(-c2cccc([N+](=O)[O-])c2)cnc1NCc1cccc(F)c1`, for which the call was inactive. For `O=C1OC(/C=C/c2ccccc2)=NC/1=C\c1cccnc1`, the outcome was inactive. Turning to `Cc1ccccc1C1=N/C(=C/c2cccnc2)C(=O)O1`, the result was inactive. The entry for `O=C(COc1ccc2ccccc2c1Br)N1CCCC1` is “inactive”. With `Cc1cc(OCCCn2ccnc2)ccc1C(C)C`, the call was inactive.

For the compound `O=S(=O)(c1ccc(Cl)c2ccccc12)N1CCCC1`, the compound was called inactive. Take `Cc1ccc(C(=O)COC(=O)CCc2ccc(S(=O)(=O)N3CCCCC3)cc2)cc1`: the outcome was inactive. For the compound `CCOC(=O)C1CCCN(Cc2nc(Cc3ccccc3Cl)no2)C1` (centres undefined), the compound was called inactive. Then `COc1cc(NC(=O)N2CCOCC2)cc(OC)c1`, with “inactive”; and `O=C(COc1c(Br)cc(Br)c2cccnc12)N1CCCCC1`, with “inactive”. The entry for `Cc1cc(C)nc(SC2CC(=O)N(c3ccc(C)c(C)c3)C2=O)n1` (centres undefined) is “inactive”; for `CC(=O)Nc1ccc(NC(=O)[C@@H]2CCCC[C@@H]2C(=O)O)cc1` it is “inactive”. Take `Cc1nc(C(=O)Nc2ccccc2)sc1C(=O)Nc1ccccc1`: the compound was classed as inactive. Then `NC(N)=N/N=C/c1cc([N+](=O)[O-])ccc1O`, with “inactive”; and `NC(=O)N/N=C\c1cc(Br)ccc1O`, with “inactive”. Then `O=C1N=c2ccccc2=C1c1c(O)n(-c2cccc(F)c2)[nH]c1=O`, with “inactive”; and `N/C(=N\OC(=O)c1cccc(Br)c1)c1ccc([N+](=O)[O-])cc1`, with “inactive”; and `N/C(=N\OC(=O)c1cccc2ccccc12)c1cccnc1`, with “inactive”. Then `Cc1ccc(C(=O)O/N=C(\N)c2cccc([N+](=O)[O-])c2)cc1`, with “inactive”. `O=C(Cc1c(F)cccc1Cl)Nc1ncc([N+](=O)[O-])s1`: the outcome was inactive. Then `O=C(COc1ccccc1)Nc1ccc(F)cc1`, with “inactive”. Regarding `CCCNC(=O)NC(=O)COc1ccc2oc3ccccc3c2c1`, the call was inactive. Regarding `N#CC1=C(N)Oc2c(ccc3cccnc23)C1c1ccccc1` (centres undefined), the compound was called inactive. Then `O=C(NCCc1cccc(Cl)c1)c1cc2ccccc2oc1=O`, with “inactive”; and `COCCCC1CCN(Cc2nc(-c3ccccc3)no2)CC1`, with “inactive”; and `CC(C)(C)OC(=O)NCCC(=O)Oc1ccc2ccc(=O)oc2c1`, with “inactive”. The entry for `O=C(NC(=S)Nc1ccc(F)cc1)C1CCCCC1` is “inactive”.

In the case of `O=C(N/N=C/c1cccc([N+](=O)[O-])c1O)c1cccs1`, the compound was classed as inactive. Turning to `O=C(O)c1ccccc1-c1ccccc1C(=O)Nc1nc2ccccc2s1`, the compound was called inactive. Then `O=C(O)c1ccccc1C(=O)NNc1ccc(Cl)cc1`, with “inactive”; and `O=C(NCCN1C(=O)S/C(=C\c2ccccc2F)C1=O)C1CCN(S(=O)(=O)c2cccs2)CC1`, with “inactive”; and `O=S(=O)(Nc1ccc(O)c2ccccc12)c1ccc(F)cc1`, with “inactive”. Take `O=c1cc(-c2ccccc2Cl)oc2c([N+](=O)[O-])c(O)cc(O)c12`: the compound was classed as inactive. In the case of `Cc1ccc(-c2nnc(Cc3ccc([N+](=O)[O-])cc3)o2)cc1`, the compound was called inactive.

For `CCC1CCC(c2nnc(-c3ccc([N+](=O)[O-])cc3)o2)CC1` (centres undefined), the compound was called inactive.

On to `COc1ccc(Cc2nnc(SCc3ccc([N+](=O)[O-])cc3)o2)cc1`, for which the call was inactive.

As to `Cc1nc(Cl)nc(N(C)c2ccccc2)c1[N+](=O)[O-]`, the compound was classed as inactive. For the compound `O=C1CCCCC1Sc1nnc(-c2ccc3c(c2)OCO3)o1` (centres undefined), the result was inactive. Then `C(=C\c1ccccc1)/CSc1nc2ncccc2[nH]1`, with “inactive”. Take `O=C(CCSc1ccccc1)N1CCCC1`: the result was inactive.

Take `CCCC(O)(CCC)C(=O)NNc1ccc(C)cc1`: the call was inactive. Then `CCS(=O)(=O)c1ncc(Cl)c(C(=O)Nc2ccc(S(=O)(=O)N3CCC(C)CC3)cc2)n1`, with “inactive”. The entry for `COc1ccc(CNC(=O)COC(=O)C2CC3C=CC2C3)cc1` (centres undefined) is “inactive”; for `CCCCNC(=O)Cc1ccc(C)cc1` it is “inactive”; for `CC(C)CSc1nnc2c3ccccc3n(C)c2n1` it is “inactive”. The entry for `O=C(c1cc2ccccc2o1)c1nc2c(n1O)CCCCC2` is “inactive”.

For `CCCCOC(=O)c1ccc(NC(=O)C2CCCO2)cc1` (centres undefined), the compound was classed as inactive. Then `CCCOC(=O)c1ccc(NC(=O)Cc2cccs2)cc1`, with “inactive”; and `CCCOC(=O)c1ccc(NC(=O)C2C3C=CC(O3)C2C(=O)O)cc1` (centres undefined), with “inactive”; and `O=C(Nc1ccccc1)c1ccc(Br)o1`, with “inactive”. Then `CC1CCN(S(=O)(=O)c2cccc(C(=O)Oc3ccc([N+](=O)[O-])cc3)c2)CC1`, with “inactive”; and `C=CCN(CC=C)C(=O)Cc1ccc(F)cc1`, with “inactive”.

Regarding `O=C(CCNc1cccc(F)c1)c1cccc([N+](=O)[O-])c1`, the result was inactive. Consider `Nc1ccccc1C(=O)NNC1=C(C(=O)C(F)(F)F)CCC1`, for which the call was inactive.

`COc1ccc(C)c2sc(NC(=O)CCS(=O)(=O)c3ccccc3)nc12`: the compound was called inactive. The entry for `Cc1ccc(-c2nnc(-c3cccs3)o2)cc1` is “inactive”; for `O=C(NC1CCCC1)c1cc(-c2cccs2)on1` it is “inactive”; for `CN1C(=O)CC(N2CCC(c3nc4ccccc4s3)CC2)C1=O` (centres undefined) it is “inactive”.

Regarding `CSc1ccc(COC(=O)CCS(=O)(=O)c2ccc(C)cc2)cc1`, the compound was called inactive. Then `COc1ccc(OCCOC(=O)CCS(=O)(=O)c2ccc(C)cc2)cc1`, with “inactive”. As to `O=C(CCS(=O)(=O)c1ccc(Cl)cc1)Oc1ccc2c(c1)OCO2`, the compound was called inactive.

In the case of `O=C(COc1ccc(F)cc1)Nc1ccc2c(c1)OCCO2`, the compound was called inactive. Then `Cc1ccc(NC(=O)CC2SC3=NCCCN3C2=O)c(C)c1` (centres undefined), with “inactive”; and `CC(C)c1ccc(C2=C(O)c3ccccc3C(=O)C2=O)cc1`, with “inactive”; and `CC1CCCN(CCSc2ccc(Cl)cc2)C1` (centres undefined), with “inactive”. The entry for `CC(CN1CCOCC1)OC(=O)c1ccc2c(c1)OCCO2` (centres undefined) is “inactive”; for `CCOC(=O)Nc1ccc2c(c1)N(C(=O)CCN1CCOCC1)c1ccccc1S2=O` (centres undefined) it is “inactive”; for `Cc1ccc(C(=O)CCC2CCCC2=O)cc1` (centres undefined) it is “inactive”. For `NCCCN1CCOCC1`, the compound was classed as inactive. Then `CCOC(=O)C1CCN(CCCSc2ccc(Cl)cc2)CC1`, with “inactive”. As to `Clc1ccc(SCCCCN2CCNCC2)cc1`, the compound was classed as inactive. Regarding `O=Cc1ccc(-c2ccc(Cl)cc2Cl)[nH]1`, the compound was called inactive. `Fc1ccc(COc2ccc(-c3nnco3)cc2)cc1`: the result was inactive. For the compound `O=C(CCCSc1nc2ccccc2s1)NCc1ccco1`, the outcome was inactive. The entry for `COC(=O)CCSCc1cn2cc(Cl)ccc2n1` is “inactive”. The entry for `Cc1cc2n(n1)SC(Nc1ccccc1)N2` (centres undefined) is “inactive”; for `CC(C)n1c(=S)[nH]c2ccccc2c1=O` it is “inactive”.

The values above are taken from PubChem BioAssay AID492952 (Southern Research Specialized Biocontainment Screening …, 2010).
